Only a selection was taken, and hits are over-represented in it overall.
PRC2 inh – EZH2 (human) methyltransferase inhibition; inhibition, % at 12.5 µM; AID 651548; PRC2 H3K27 methylation, DELFIA TRF, 1 h; 57,000 compounds, 0.35% hits; Q15910;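 active means mean inhibition of replicates at least 50% and every single replicate also reaching 50%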;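 further: dimethyl H3K27 on biotinylated H3 21-44 peptide detected by antibody; plate controls were median neutral control wells for no effect and median positive control wells for full effect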
Target sequence (Q15910 whole entry, looked up): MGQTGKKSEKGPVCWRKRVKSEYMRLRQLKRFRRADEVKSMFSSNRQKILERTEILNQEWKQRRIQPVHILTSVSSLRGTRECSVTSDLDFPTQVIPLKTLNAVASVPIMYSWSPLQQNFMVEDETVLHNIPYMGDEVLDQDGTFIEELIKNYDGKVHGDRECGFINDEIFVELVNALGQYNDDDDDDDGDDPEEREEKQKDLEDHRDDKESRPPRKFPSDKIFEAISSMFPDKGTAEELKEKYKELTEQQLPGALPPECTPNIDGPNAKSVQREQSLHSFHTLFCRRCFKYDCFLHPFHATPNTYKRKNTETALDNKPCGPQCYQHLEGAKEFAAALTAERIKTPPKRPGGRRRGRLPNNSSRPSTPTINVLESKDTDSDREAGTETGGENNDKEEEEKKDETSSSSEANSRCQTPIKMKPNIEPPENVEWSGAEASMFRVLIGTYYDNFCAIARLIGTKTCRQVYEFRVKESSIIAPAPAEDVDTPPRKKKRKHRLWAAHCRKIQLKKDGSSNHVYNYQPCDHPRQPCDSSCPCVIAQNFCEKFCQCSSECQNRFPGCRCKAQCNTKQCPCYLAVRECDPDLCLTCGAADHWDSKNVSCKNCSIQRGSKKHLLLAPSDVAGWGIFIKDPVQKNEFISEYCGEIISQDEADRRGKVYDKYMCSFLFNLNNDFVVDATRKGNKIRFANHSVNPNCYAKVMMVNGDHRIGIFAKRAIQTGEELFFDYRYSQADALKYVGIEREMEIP
* marks the source's active call; other numbers are inactive results.

SMILES	PRC2 inh
O=C(/C=C/c1ccc(O)cc1)O[C@@H]1CC(O)(C(=O)O)C[C@@H](OC(=O)/C=C/c2ccc(O)cc2)C1O (stereo partly specified)	76*
N#Cc1c(-c2ccccc2)nc(SCC(=O)Nc2ccc(Oc3ccccc3)cc2)[nH]c1=O	87*
C[C@H](CO)N1C[C@H](C)[C@@H](CN(C)Cc2cccc(C(=O)O)c2)Oc2cc(Br)ccc2S1(=O)=O	13
C[C@H](CO)N1C[C@H](C)[C@H](CN(C)Cc2ccccc2)Oc2cc(C#CC3CC3)ccc2S1(=O)=O	26
CCOc1ccc2nc(NS(=O)(=O)c3ccc(C)c([N+](=O)[O-])c3)sc2c1	51*
CC(C)n1c2ccccc2c2nnc(SCC(=O)N3c4ccccc4Sc4ccccc43)nc21	-16
COC(=O)C1=CO[C@@H](O[C@@H]2O[C@H](CO)[C@@H](O)[C@H](O)[C@H]2O)[C@@H]2[C@@H](C)[C@@H](O)[C@@H](OC(=O)/C=C/c3ccc(O)c(O)c3)[C@H]12	11
C[C@@H]1CN([C@H](C)CO)C(=O)c2cc(NS(C)(=O)=O)ccc2O[C@@H](C)CCCCO[C@@H]1CN(C)C(=O)C1CCCCC1	-3
C[C@H](CO)N1C[C@H](C)[C@@H](CN(C)Cc2ccc(-c3ccccc3)cc2)Oc2ccc(NS(=O)(=O)c3cccs3)cc2C1=O	38
C=Cc1ccc(O[C@@H]2O[C@H](CO[C@@H]3O[C@@H](C)[C@H](O)[C@@H](O)[C@H]3O)[C@@H](O)[C@H](O)[C@H]2O)cc1	87*
Cc1ccc(S(=O)(=O)NC(C)C(=O)Nc2ccc(Oc3ccccc3)cc2)cc1 (stereo unspecified)	18
Cc1cc(NC(=O)CSc2nc3ccccc3[nH]2)ccc1Br	8
C[C@@H]1O[C@@H](O[C@@H]2[C@@H](O)[C@H](O[C@@H]3[C@@H](O)[C@@H](O)[C@H](O[C@H]4[C@H](OC(=O)[C@]56CCC(C)(C)C[C@H]5C5=CCC7[C@@]8(C)C[C@H](O)[C@H](O[C@@H]9O[C@H](C(=O)O)[C@@H](O)[C@H](O)[C@H]9O)[C@@](C)(CO)C8[C@H](O)C[C@@]7(C)[C@]5(C)C[C@H]6O)O[C@@H](CO)[C@@H]4O)O[C@H]3C)OC[C@H]2O)[C@H](O)[C@H](O)[C@H]1O (stereo partly specified)	99*
COC(=O)C1=CO[C@@H](O[C@@H]2O[C@H](CO)[C@@H](O)[C@H](O)[C@H]2O)[C@H]2[C@@H]1[C@H](OC(C)=O)C[C@]2(C)O	-12
C=C[C@H]1[C@H](O[C@@H]2O[C@H](CO)[C@@H](O)[C@H](O)[C@H]2O)OC=C(C(=O)OC)[C@H]1C[C@@H]1N[C@H](C(=O)O)Cc2c1[nH]c1ccccc21	98*
C[C@H]1[C@H](C)CC[C@]2(C(=O)O)CC[C@]3(C(=O)O)C(=CCC4[C@@]5(C)CC[C@H](O[C@@H]6O[C@@H](C)[C@H](O)[C@@H](O)[C@H]6O)C(C)(C)C5CC[C@]43C)[C@H]12 (stereo partly specified)	19
C/C(=C/C(=O)O)CCC1C(C)CCC2C(C)(C=O)C(O)CCC12C (stereo unspecified)	15
C[C@@H]1O[C@@H](O[C@H]2[C@H](O[C@H]3CC[C@@]4(C)C(CC[C@]5(C)C4CC=C4C6CC(C)(C)CC[C@]6(C(=O)O[C@@H]6O[C@H](CO[C@@H]7O[C@H](CO)[C@@H](O[C@@H]8O[C@@H](C)[C@H](O)[C@@H](O)[C@H]8O)[C@H](O)[C@H]7O)[C@@H](O)[C@H](O)[C@H]6O)CC[C@]45C)[C@]3(C)CO)OC[C@H](O)[C@@H]2O)[C@H](O)[C@H](O)[C@H]1O (stereo partly specified)	20
CC(C)NC(=O)N(C)C[C@H]1Oc2ncc(-c3cncnc3)cc2C(=O)N([C@@H](C)CO)C[C@@H]1C	4
C[C@@H]1CN([C@@H](C)CO)S(=O)(=O)c2ccc(C3=CCCCC3)cc2O[C@@H]1CN(C)Cc1cccnc1	4
CO[C@@H]1CN(C)C(=O)c2ccc(NC(C)=O)cc2OC[C@@H](C)N(Cc2cncnc2)C[C@@H]1C	4
C[C@H](CO)N1C[C@H](C)[C@H](CN(C)Cc2ccc(-c3ccccc3)cc2)Oc2ccc(NC(=O)Cn3cnnn3)cc2CC1=O	-15
CN(CC(=O)Nc1cccc(I)c1)S(=O)(=O)c1ccc(Cl)cc1	53*
O=C(NO)c1ccc(C(=O)N/N=C/c2ccc(Br)s2)cc1	13
O=C1O[C@H](c2ccccc2)[C@H](c2ccccc2)N2[C@H]1[C@@H](C(=O)O)[C@]1(C(=O)Nc3ccc(C#CC4(O)CCCCCC4)cc31)[C@H]2c1ccccc1OCCO	60*
SMILES	PRC2 inh
C[C@@H]1CN([C@H](C)CO)C(=O)c2cc(NC(=O)CCCN(C)C)ccc2O[C@@H](C)CCCCO[C@@H]1CN(C)S(C)(=O)=O	4
C=CCNC(=O)[C@@H]1[C@H]2C(=O)O[C@H](c3ccccc3)[C@H](c3ccccc3)N2[C@H](c2ccccc2OCCO)[C@@]12C(=O)Nc1ccc(C#Cc3ccc(OC)cc3)cc12	-11
O=C(CCN1CCCCC1)N[C@@H]1CC[C@H](CCNS(=O)(=O)c2ccc(Cl)cc2)O[C@H]1CO	-13
COCC#Cc1ccc2c(c1)O[C@@H](CN(C)S(=O)(=O)c1cccc(OC)c1)[C@H](C)CN([C@H](C)CO)S2(=O)=O	-8
Cc1cc(OCC(=O)Nc2ccccc2-c2nc3ccccc3s2)ccc1Cl	5
COc1ccc2cc(CCC(C)=O)ccc2c1	20
O=C(O)CCCCCC(=O)N/N=C/c1ccc(N(c2ccccc2)c2ccccc2)cc1	61*
O=C(CSc1nc2ccccc2s1)Nc1ccc(Cl)cc1	41
CCn1c(SCC(=O)Nc2cccc(Cl)c2)nnc1-c1ccco1	-1
COC(=O)C1=COC(O[C@@H]2O[C@H](CO)[C@@H](O)[C@H](O)[C@H]2O)[C@@H]2[C@@H](C)[C@@H](OC(=O)/C=C/c3ccc(O)c(O)c3)[C@@H](O)[C@H]12 (stereo partly specified)	4
Cc1cccc(N(CC(=O)Nc2ccc(Cl)c(Cl)c2)S(C)(=O)=O)c1	5
COc1cccc(S(=O)(=O)N[C@H]2CC[C@H](CCn3cc(-c4ccccn4)nn3)O[C@H]2CO)c1	-11
O=C(C[C@@H]1CC[C@H](NC(=O)Nc2ccc3c(c2)OCO3)[C@@H](CO)O1)NCc1ccccc1	1
CCn1c(SCC(=O)Nc2ccccc2F)nnc1-c1cccc(N)c1	-15
O=C(CNS(=O)(=O)c1ccccc1)Nc1ccc(Cl)c(C(F)(F)F)c1	0
O=C(CSc1nc2ccccc2c(=O)[nH]1)Nc1ccc(F)c(Cl)c1	31
C/C=C/[C@H](CCn1cc(CCO)nn1)[Si](C)(C)c1ccc(OC)cc1	27
COc1ccc(NC(=O)CSc2nc3ccccc3c(=O)[nH]2)cc1Cl	-6
COc1c2ccoc2cc2oc(=O)ccc12	52*
[N-]=[N+]=Nc1ccccc1C[C@@]1(C(=O)NCC(O)CO)N=C(c2ccc(OCCCO)cc2)O[C@@H]1c1ccccc1 (stereo partly specified)	-1
Cc1ccc(NC(=O)CSc2nc3ccccc3s2)cc1Cl	48
CC(Oc1ccc(C(C)(C)C)cc1)c1nc(-c2cccnc2)no1 (stereo unspecified)	8
CCCC#Cc1cnc2c(c1)C(=O)N([C@H](C)CO)C[C@H](C)[C@@H](CN(C)C(=O)CN1CCOCC1)O2	10
O=C(CCCCCCC(=O)Nc1ccccc1O)N/N=C/c1cccnc1Br	-28
CCOC(=O)c1c(NC(=O)CSc2ncn[nH]2)sc2c1CCCCC2	6
O=C(C[C@@H]1CC[C@@H](NC(=O)Nc2ccccc2)[C@H](CO)O1)NCc1ccccn1	-2
COc1c(OC)c(O)c2c(=O)cc(-c3ccc(O)cc3)oc2c1OC	3
COc1c(O)cc2c(=O)oc3c(OC)c(O[C@@H]4OC[C@@H](O)[C@H](O)[C@H]4O)cc4c(=O)oc1c2c34	80*
Cn1nc(-c2ccc(NCc3cccnc3)c([N+](=O)[O-])c2)c2ccccc2c1=O	-5

Screening data (PubChem BioAssay)
